Assay results from PubChem BioAssay (NCI).
This is part of a sample that, as a whole, favours compounds with a hit. Of some 83,000 tested, about 20% had one in any assay.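 Assay: single dose, 48 h. Readout: percent growth (0 = no net growth; negative = cell death). Active: <10.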 Calls of active or inactive are those of the source.

How the values were obtained:
Experiment in all cases: NCI-60 one-dose screen, 48 h (100 = growth as untreated, 0 = no growth, -100 = all killed)
T-47D breast = conditions: 10 µM
BT-549 breast = conditions: 10 µM
MDA-MB-435 melanoma = conditions: 10 µM
SW-620 colon = conditions: 10 µM
MCF7 breast = conditions: 10 µM unless noted
HCT-116 colon = conditions: 10 µM
HCC-2998 colon = conditions: 10 µM
KM12 colon = conditions: 10 µM

Measured: growth

CC(=O)NCc1cc(C)c(C)cc1C
inactive: T-47D breast 89% | BT-549 breast 100% | MDA-MB-435 melanoma 114% | SW-620 colon 107% | MCF7 breast 97.4% | HCT-116 colon 101% | HCC-2998 colon 115% | KM12 colon 95.7%

Nc1ccc(NC(=O)c2cccc(N)c2)cc1
inactive: T-47D breast 95.9% | BT-549 breast 93.3% | MDA-MB-435 melanoma 104% | SW-620 colon 102% | MCF7 breast 105% | HCT-116 colon 94.4% | HCC-2998 colon 107% | KM12 colon 103%

O=C(O)CCCC(=O)O
inactive: T-47D breast 128% | BT-549 breast 118% | MDA-MB-435 melanoma 107% | SW-620 colon 93.1% | MCF7 breast 101% | HCT-116 colon 100% | HCC-2998 colon 103% | KM12 colon 92.4%

O=S(=O)(O)CC(O)CN1CCN(CCO)CC1 (stereo not drawn)
inactive: T-47D breast 108% | BT-549 breast 99.3% | MDA-MB-435 melanoma 113% | SW-620 colon 105% | MCF7 breast 96% | HCT-116 colon 101% | HCC-2998 colon 89.4% | KM12 colon 107%

CC(C)=NNC(N)=S
active: MCF7 breast 7%
inactive: T-47D breast 44.1% | BT-549 breast 88.3% | MDA-MB-435 melanoma 80.2% | SW-620 colon 68.7% | HCT-116 colon 21.4% | HCC-2998 colon 105% | KM12 colon 94.9%

CC(C)C(C#N)(C(C)C)C(C)C
inactive: T-47D breast 104% | BT-549 breast 102% | MDA-MB-435 melanoma 96.3% | SW-620 colon 101% | MCF7 breast 97.7% | HCT-116 colon 103% | HCC-2998 colon 110% | KM12 colon 103%

CC(=O)N(C)c1ccc([N+](=O)[O-])cc1
inactive: T-47D breast 94.7% | BT-549 breast 97.4% | MDA-MB-435 melanoma 113% | SW-620 colon 107% | MCF7 breast 95.6% | HCT-116 colon 102% | HCC-2998 colon 94.8% | KM12 colon 114%

CCOC(=O)c1[nH]c(C)c(C(C)=O)c1C
inactive: T-47D breast 86.9% | BT-549 breast 107% | MDA-MB-435 melanoma 94.7% | SW-620 colon 99.4% | MCF7 breast 87.1% | HCT-116 colon 90.4% | HCC-2998 colon 88.6% | KM12 colon 98.3%

CCc1nn(Cc2ccccc2)c2nc(C)c(CCc3ccccc3)c(Cl)c12
inactive: T-47D breast 59.2% | BT-549 breast 99.3% | MDA-MB-435 melanoma 92.4% | SW-620 colon 99.2% | MCF7 breast 82.7% | HCT-116 colon 81.2% | HCC-2998 colon 101% | KM12 colon 101%

C#CCSc1nnnn1-c1ccc(Br)c(C)c1
inactive: T-47D breast 87.6% | BT-549 breast 103% | MDA-MB-435 melanoma 95.8% | SW-620 colon 99.9% | MCF7 breast 82.4% | HCT-116 colon 88% | HCC-2998 colon 121% | KM12 colon 102%

COC(=O)Nc1nc2ccc(C(=O)c3cccs3)cc2[nH]1
inactive: T-47D breast 91.1% | BT-549 breast 26.3% | SW-620 colon 24.8% | MCF7 breast 14.6% | HCT-116 colon 11.7% | HCC-2998 colon 12.1%
active: MDA-MB-435 melanoma -47.6% | KM12 colon 7.54%

C/C(O)=C(\C=N\C(N)=S)C(=O)Nc1ccccc1
inactive: T-47D breast 102% | BT-549 breast 108% | MDA-MB-435 melanoma 110% | SW-620 colon 110% | MCF7 breast 102% | HCT-116 colon 102% | HCC-2998 colon 110% | KM12 colon 104%

CC1CCC2C(C)(C)C3CC12CC1OC13C (stereo not drawn)
inactive: T-47D breast 99.3% | BT-549 breast 107% | MDA-MB-435 melanoma 107% | SW-620 colon 98.8% | MCF7 breast 102% | HCT-116 colon 101% | HCC-2998 colon 127% | KM12 colon 111%

O=C(O)c1cccc([N+](=O)[O-])c1
inactive: T-47D breast 109% | BT-549 breast 108% | MDA-MB-435 melanoma 111% | SW-620 colon 111% | MCF7 breast 99.2% | HCT-116 colon 102% | HCC-2998 colon 102% | KM12 colon 105%

Nc1ccc(N=Nc2ccc(S(=O)(=O)O)cc2)c2ccccc12
inactive: T-47D breast 57.3% | BT-549 breast 102% | MDA-MB-435 melanoma 98.6% | SW-620 colon 88.7% | MCF7 breast 91.4% | HCT-116 colon 89% | HCC-2998 colon 88.3% | KM12 colon 99.2%

CCOC(=O)Nc1cc2c(c(N)n1)N=C(c1ccccc1)CO2
inactive: T-47D breast 72.3% | BT-549 breast 49.7% | SW-620 colon 26.2% | MCF7 breast 20.4% | HCC-2998 colon 23.5%
active: MDA-MB-435 melanoma 4.31% | HCT-116 colon 6.32% | KM12 colon 5.46%

c1ncc2[nH]cnc2n1
inactive: T-47D breast 94.5% | BT-549 breast 106% | MDA-MB-435 melanoma 108% | SW-620 colon 96.7% | MCF7 breast 93.5% | HCT-116 colon 92.4% | HCC-2998 colon 93.7% | KM12 colon 105%

O=C(O)/C=C/C(=O)NCc1ccccc1
inactive: T-47D breast 98.5% | BT-549 breast 104% | MDA-MB-435 melanoma 101% | SW-620 colon 109% | MCF7 breast 91.9% | HCT-116 colon 106% | HCC-2998 colon 95.7% | KM12 colon 104%

COc1ccc(C)cc1OC
inactive: T-47D breast 107% | BT-549 breast 114% | MDA-MB-435 melanoma 108% | SW-620 colon 107% | MCF7 breast 102% | HCT-116 colon 105% | HCC-2998 colon 100% | KM12 colon 105%

Cc1c(O)cnc2nn(-c3ccccc3)c(=N)n12
inactive: T-47D breast 100% | BT-549 breast 108% | MDA-MB-435 melanoma 107% | SW-620 colon 102% | MCF7 breast 97.5% | HCT-116 colon 101% | HCC-2998 colon 98.4% | KM12 colon 95.8%

Cc1ccccc1C1N=C2Oc3ccccc3C=C2C(=O)N1 (stereo not drawn)
inactive: T-47D breast 48.1% | BT-549 breast 27.2% | SW-620 colon 40% | MCF7 breast 20.8% | HCT-116 colon 42.1% | HCC-2998 colon 26.1% | KM12 colon 64.8%
active: MDA-MB-435 melanoma -57.7%

CC1=C(/C=C/C(C)=C/C=C/C(C)=C/CO)C(C)(C)CCC1
inactive: T-47D breast 96.6% | BT-549 breast 108% | MDA-MB-435 melanoma 107% | SW-620 colon 109% | MCF7 breast 125% | HCT-116 colon 107% | HCC-2998 colon 108% | KM12 colon 109%

CN(C)Cc1cc(C(C)(C)CC(C)(C)C)ccc1O
inactive: T-47D breast 86.4% | BT-549 breast 100% | MDA-MB-435 melanoma 107% | SW-620 colon 109% | MCF7 breast 95.4% | HCT-116 colon 89.3% | HCC-2998 colon 96.5% | KM12 colon 104%

CC1SC(N)=NC1=O (stereo not drawn)
inactive: T-47D breast 106% | BT-549 breast 123% | MDA-MB-435 melanoma 109% | SW-620 colon 112% | MCF7 breast 103% | HCT-116 colon 108% | HCC-2998 colon 107% | KM12 colon 110%

Cc1cc2nc(CO)[nH]c2cc1C
inactive: T-47D breast 124% | BT-549 breast 105% | MDA-MB-435 melanoma 109% | SW-620 colon 103% | MCF7 breast 120% | HCT-116 colon 108% | HCC-2998 colon 109% | KM12 colon 103%

CC(CN1CCCCC1)NC(=O)c1scnc1-c1ccccc1 (stereo not drawn)
inactive: T-47D breast 98.7% | BT-549 breast 101% | MDA-MB-435 melanoma 101% | SW-620 colon 106% | MCF7 breast 103% | HCT-116 colon 93.8% | HCC-2998 colon 96.8% | KM12 colon 106%

CN(C)c1ccc2nc3ccc(=N)cc-3sc2c1
inactive: T-47D breast 19.1% | BT-549 breast 51.6% | SW-620 colon 23.5% | MCF7 breast 23.9% | HCT-116 colon 16.7% | HCC-2998 colon 67.4% | KM12 colon 38%
active: MDA-MB-435 melanoma -59.8%

Cc1ccc(C(O)C2CC2)cc1 (stereo not drawn)
inactive: T-47D breast 97.4% | BT-549 breast 107% | MDA-MB-435 melanoma 103% | SW-620 colon 100% | MCF7 breast 104% | HCT-116 colon 107% | HCC-2998 colon 113% | KM12 colon 107%

Cc1nc2ccccc2c2nnc(SCC(=O)N(Cc3ccccc3)c3ccccc3)n12
inactive: T-47D breast 76.4% | BT-549 breast 87.2% | MDA-MB-435 melanoma 96% | SW-620 colon 93.5% | MCF7 breast 102% | HCT-116 colon 43.1% | HCC-2998 colon 110% | KM12 colon 129%

COCCCNC(=O)c1nnn2c1nc(N)c1cc(Cl)ccc12
inactive: T-47D breast 79% | BT-549 breast 79.2% | MDA-MB-435 melanoma 10.9% | SW-620 colon 81% | MCF7 breast 73.4% | HCT-116 colon 77.6% | HCC-2998 colon 89.4% | KM12 colon 50.2%

O/N=C/c1ccc(O)cc1O
inactive: T-47D breast 94% | BT-549 breast 103% | MDA-MB-435 melanoma 107% | SW-620 colon 102% | MCF7 breast 98.6% | HCT-116 colon 114% | HCC-2998 colon 105% | KM12 colon 99%

CCc1ccc(/C(C#N)=C/C=C/c2ccccc2)cc1
inactive: T-47D breast 35.3% | BT-549 breast 68.5% | SW-620 colon 21% | MCF7 breast 16.2% | HCT-116 colon 33.5% | HCC-2998 colon 60.8% | KM12 colon 35.1%
active: MDA-MB-435 melanoma -17.5%

Cc1ccc(Cl)cc1NC(=O)N(C)CCO
inactive: T-47D breast 104% | BT-549 breast 116% | MDA-MB-435 melanoma 117% | SW-620 colon 137% | MCF7 breast 88.7% | HCT-116 colon 112% | HCC-2998 colon 104% | KM12 colon 120%

O=C(OCC(O)C1OC(c2ccccc2)OC(COC(=O)c2ccccc2)C1O)c1ccccc1 (stereo not drawn)
inactive: T-47D breast 109% | BT-549 breast 110% | MDA-MB-435 melanoma 102% | SW-620 colon 109% | MCF7 breast 91.1% | HCT-116 colon 109% | HCC-2998 colon 103% | KM12 colon 111%

O=C(O)CSCSCC(=O)O
inactive: T-47D breast 95.4% | BT-549 breast 101% | MDA-MB-435 melanoma 99.6% | SW-620 colon 105% | MCF7 breast 99.6% | HCT-116 colon 106% | HCC-2998 colon 109% | KM12 colon 109%

CCCCC(CC)COC(C)=O (stereo not drawn)
inactive: T-47D breast 97.2% | BT-549 breast 107% | MDA-MB-435 melanoma 105% | SW-620 colon 104% | MCF7 breast 96% | HCT-116 colon 108% | HCC-2998 colon 105% | KM12 colon 101%
